# Compounds without any hit were thinned out: in the full panel of roughly 83,000, 20% have a hit.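 How to read the values: 0–100, growth inhibition (40 = 60% inhibited); 0, no net growth; -100 to 0, cell death (-40 = 40% of starting cells died; -100 = all dead).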 Unmarked numbers belong to inactive results. Calls of active or inactive are those of the source. The calls were made as follows: active = growth percent below 10; inactive = the rest.
# Tests used:
# Assay in all cases: NCI-60 one-dose screen, 48 h (100 = growth as untreated, 0 = no growth, -100 = all killed)
# Settings in all cases: 10 µM
# [1] = tested on: NCI-H23 lung
# [2] = tested on: NCI-H226 lung
# [3] = tested on: NCI-H322M lung
# [4] = tested on: HOP-62 NSCLC
# [5] = tested on: NCI-H460 lung
# [6] = tested on: HOP-92 NSCLC
# [7] = tested on: NCI-H522 lung
# [8] = tested on: A549/ATCC NSCLC
# [9] = tested on: 786-0 renal
# [10] = tested on: COLO 205 colon
# [11] = tested on: DU-145 prostate
# [12] = tested on: K-562 leukemia
# [13] = tested on: MALME-3M melanoma
# [14] = tested on: MDA-MB-231 breast
# [15] = tested on: RXF 393 renal
# [16] = tested on: SF-268 CNS
# [17] = tested on: SF-295 CNS
# [18] = tested on: SF-539 CNS
# [19] = tested on: UACC-257 melanoma
# [20] = tested on: M14 melanoma
Compound,growth [1],growth [2],growth [3],growth [4],growth [5],growth [6],growth [7],growth [8],growth [9],growth [10],growth [11],growth [12],growth [13],growth [14],growth [15],growth [16],growth [17],growth [18],growth [19],growth [20]
CC(=O)Nc1ccc(-n2cnc3cc(-c4ccc(O)cc4)ccc32)cc1C,47.6%,57%,74.9%,63.5%,36.4%,67.2%,-29.1% (active),47.5%,55.7%,93.9%,60.8%,41.2%,58.9%,49.3%,43.4%,53.1%,52.8%,41.5%,61.2%,42.3%
N#Cc1c(NC(=O)c2ccc(C(F)(F)F)c(Cl)c2)sc2c1CCC(=O)C2,-60.9% (active),-26.4% (active),39.7%,-56.5% (active),-10.1% (active),-55.3% (active),-71.2% (active),19.3%,-48.2% (active),-94% (active),19.5%,0.454% (active),-56.9% (active),-87.5% (active),-86.3% (active),-22.7% (active),-88.9% (active),-87.6% (active),-23.3% (active),-68.8% (active)
O=C1NC(=NC23CC4CC(CC(C4)C2)C3)N/C1=C\c1ccc2ncccc2n1,-53.7% (active),-15.6% (active),-10.2% (active),-5.42% (active),-8.97% (active),-14.6% (active),-20.6% (active),2.65% (active),2.78% (active),-19.3% (active),2.14% (active),13.6%,-41.3% (active),-18.5% (active),-78.1% (active),-29.8% (active),-27.5% (active),-77.7% (active),-4.23% (active),14.5%
Cn1cc(-c2cc(N)n3nc(-c4c[nH]c5ccc(Br)cc45)cc3n2)c2cccnc21,-84% (active),-71.2% (active),-42% (active),-89.6% (active),-35.7% (active),-67.7% (active),-82.8% (active),-80% (active),-80.2% (active),-85.8% (active),-92.5% (active),-3.96% (active),-92.4% (active),-85.6% (active),-85.2% (active),-45.7% (active),-91.9% (active),-97.7% (active),-84.3% (active),-85.8% (active)
CC1=C(C(=O)OC(C)C)C(c2ccc(O)cc2)NC(=S)N1 (stereo not given),98.8%,99.2%,102%,104%,124%,112%,93.1%,109%,95.7%,119%,100%,95.2%,105%,100%,97.3%,111%,96.6%,98.2%,121%,97%
CC1=C2C(=C[C@@](C)(CO)[C@@H]2O)/C(=N\N)[C@](C)(O)C12CC2,-77.8% (active),-41.2% (active),-11.9% (active),-27% (active),-6.47% (active),-22.6% (active),-62.4% (active),5.73% (active),6.59% (active),-79.4% (active),1.63% (active),19.3%,-76.2% (active),-21% (active),-90.5% (active),-3.67% (active),-14.8% (active),-75.8% (active),-49.4% (active),5.88% (active)

# From PubChem BioAssay (NCI)
